Out of some 16,000 compounds screened, about 5,700 (36%) were called active. Roughly 24% stayed inconclusive and do not appear here. Some of the results follow. Unmarked numbers belong to inactive results. Calls follow the shape of the dose curve; as a rule, active = well fitted curve in the direction sought with a large enough effect; inconclusive = small, poorly fitted or top-dose-only effect, or effect the other way; inactive = no such curve, though single readings can be large or run the other way.
target: Cytochrome P450 1A2 (Homo sapiens) (UniProt P05177); experiment: Cytochrome panel assay with activity outcomes; settings: recombinant CYP, pro-luciferin dealkylation, luminescence, p450-cyp1a2; series mostly up to 57.1 µM; activity, negative = inhibition: at the top concentration
% is scaled to controls: 0 for no effect and ±100 for the full control effect.

Cytochrome P450 1A2 (Homo sapiens), sequence (P05177 whole entry, looked up): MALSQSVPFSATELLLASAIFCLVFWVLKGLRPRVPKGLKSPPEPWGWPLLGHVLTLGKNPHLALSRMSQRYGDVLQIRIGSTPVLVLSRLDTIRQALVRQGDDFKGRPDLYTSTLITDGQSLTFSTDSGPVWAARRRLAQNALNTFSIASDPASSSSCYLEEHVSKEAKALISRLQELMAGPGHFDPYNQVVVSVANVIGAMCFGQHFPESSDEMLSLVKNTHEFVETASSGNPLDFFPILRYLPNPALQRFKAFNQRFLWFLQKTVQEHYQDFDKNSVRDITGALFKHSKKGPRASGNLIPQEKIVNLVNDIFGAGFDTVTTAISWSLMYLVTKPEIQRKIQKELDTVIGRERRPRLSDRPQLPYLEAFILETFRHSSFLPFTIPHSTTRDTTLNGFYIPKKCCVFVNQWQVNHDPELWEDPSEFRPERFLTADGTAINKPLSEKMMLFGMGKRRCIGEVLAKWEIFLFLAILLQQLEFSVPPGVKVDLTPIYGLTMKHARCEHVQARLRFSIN

Row | SMILES | activity, negative = inhibition | AC50
1 | COC(=O)[C@@H]1C[C@H]1[C@@H](NC(=O)c1cccnc1)c1ccccc1 | – | 12.6 µM (active)
2 | FC(F)(F)c1nnc2c(Sc3ccc(Cl)cc3)nc3ccccc3n12 | – | 0.1 µM (active)
3 | COc1cc(Br)c(C(C)NC(=O)c2cccc(Br)c2)cc1OC (stereo not drawn) | – | 12.6 µM (active)
4 | COC(=O)[C@@]1(Cc2ccc(F)cc2)[C@H]2c3cc(C(=O)N4CCCC4)n(CCc4c[nH]c5ccccc45)c3C[C@H]2CN1C(=O)c1ccccc1 | -7.35% | –
5 | CCCCCCCCCCCC1=C(O)C(=O)C=C(O)C1=O | -60.5% | –
6 | COC(=O)[C@@H]1CC[C@H](C)[C@@H](c2ccc(C)cc2)N1C(=O)c1ccc(/C=N\O[C@@H]2O[C@H](COC(C)=O)[C@H](OC(C)=O)[C@H](OC(C)=O)[C@H]2OC(C)=O)cc1 | -1.33% [at 11.4 µM] | –
7 | CC(C)(C)NC(=O)C(=O)NNC(=O)c1ccccc1 | 4.42% | –
8 | O=C1CC(c2ccc3c(c2)OCO3)CN1 (stereo not drawn) | – | 12.6 µM (active)
9 | COc1ccc(-c2nc3cnc(OC)nc3n(C)c2=O)cc1 | – | 2.51 µM (active)
10 | COc1ccc(O[C@H]2C=C[C@@H](c3ccccc3)O[C@@H]2CO/N=C(\C)CCN2CCCc3nc(C)c(C)cc32)cc1 | -4.49% [at 11.4 µM] | –
11 | O=C(Nc1nc2ccccc2n1CCN1CCCCC1)C1CCCCC1 | -14.4% | –
12 | N#Cc1c(-c2ccccc2)no[n+]1[O-] | – | 0.398 µM (active)
13 | CCCCNc1cc(=O)oc2ccccc12 | – | 0.708 µM (active)
14 | O=C1[C@@H]2[C@H]3[C@H](O)[C@H](O)C/C(=N/OC[C@@H](O)COCc4ccco4)[C@H]3CC[C@H]2C(=O)N1c1ccc(F)cc1F | 0.735% [at 11.4 µM] | –
15 | O=S(=O)(NCc1cc(-c2ccccc2)no1)c1ccc(Cl)cc1 | – | 7.08 µM (active)
16 | COC(=O)c1cc2c(ccn2-c2ccc(F)cc2)n1CC(C)C | – | 0.501 µM (active)
17 | CC(C)CO/N=C1/C[C@@H](O)[C@@H](O)[C@@H]2[C@@H]3C(=O)N([C@@H](C)c4ccccc4)C(=O)[C@H]3CC[C@@H]12 | -9.02% [at 11.4 µM] | –
18 | COC(Cn1c(C)c(C(C)=O)c(C(C)=O)c1C)OC | -7.78% | –
19 | COc1ccc([C@@H]2Sc3ccccc3N(CCN(C)C)C(=O)[C@@H]2OC(C)=O)cc1 | -20.6% | –
20 | COC(=O)[C@@]1(Cc2ccc(F)cc2)[C@H]2c3cc(C(=O)N4CCCC4)n(CCCNc4ncc(C(F)(F)F)cc4Cl)c3C[C@H]2CN1C(=O)c1ccccc1 | -11.6% | –
21 | O=C(CNC(=O)c1ccccn1)N/N=C/c1ccccc1 | – | 4.47 µM (active)
22 | Cc1cc(C)cc(N(C(=O)C2CCCC2)C2C=CS(=O)(=O)C2)c1 (stereo not drawn) | 21.4% | –
23 | Cc1ccc2nc(SCC(=O)Nc3nnc(SCC(N)=O)s3)[nH]c2c1 | – | 14.1 µM (active)
24 | CN(C)S(=O)(=O)c1ccc2c(c1)/C(=C/c1cc3c([nH]1)CCCC3)C(=O)N2 | – | 0.316 µM (active)
25 | CCc1ccc(OCCCC(=O)Nc2ccc(N3CCCCC3)cc2)cc1 | -6.6% | –

Row | SMILES | activity, negative = inhibition | AC50
26 | Cc1ccc2[nH]c3c(N4CCc5ccccc5C4)ncnc3c2c1 | – | 1.58 µM (active)
27 | CCCCN(CC)Cc1ccc(CNC(=O)Nc2ccc(OC)cc2OC)o1 | -6.55% | –
28 | O=C(N/N=C/c1ccncc1)c1cc2c(ccc3ccccc32)o1 | – | 0.355 µM (active)
29 | CC(C)OCCCn1c(=S)[nH]c2ncccc2c1=O | – | 2.51 µM (active)
30 | CC(C)COc1ccc(C(=O)Nc2scc(-c3ccc(Cl)cc3Cl)c2C(N)=O)cc1 | -16.6% | –
31 | C[C@H]1CN(S(=O)(=O)c2cccc3cnccc23)CCN1 | -7.08% | –
32 | CCOC(=O)C(=Cc1ccc(F)cc1)C(=O)OCC | – | 25.1 µM (active)
33 | CC[C@]1(c2ncc[nH]2)Cc2ccccc2O1 | -31% | –
34 | Cc1cccc(CNc2cc(-c3c(C)noc3C)ncn2)c1 | – | 1 µM (active)
35 | Cc1ccc(NC(=O)NNS(=O)(=O)c2ccc(Br)cc2)cc1 | -8.48% | –
36 | CCOC(=O)c1cc(NC(=O)c2ccc(OC)cc2)c(=O)oc1-c1ccccc1 | -26.2% | –
37 | NNC(=O)c1nn(-c2ccc(Cl)cc2)ccc1=O | – | 15.8 µM (active)
38 | COC(=O)C(NC(=O)c1ccc(F)cc1)(Nc1ncc(S(=O)(=O)c2ccc([N+](=O)[O-])cc2)s1)C(F)(F)F (stereo not drawn) | -16.5% | –
39 | Cc1nc(Oc2ccc(Cl)cc2)c2oc3ccccc3c2n1 | – | 0.141 µM (active)
40 | Cc1nc2cnc(N(C)C)nc2n(-c2ccccc2)c1=O | – | 2 µM (active)
41 | Fc1ccccc1NC(=S)NCCc1ccccc1 | – | 5.62 µM (active)
42 | O=C(c1csnn1)N1CCC2(CC1)CN(Cc1cc(C(F)(F)F)cc(C(F)(F)F)c1)C2 | 5.18% | –
43 | CC(=O)c1nnn(-c2nc(N)nc(N(c3ccccc3)c3ccccc3)n2)c1C | – | 22.4 µM (active)
44 | CCCN=Cc1c(CCC)[nH]n(-c2nc3ccccc3s2)c1=O | – | 0.562 µM (active)
45 | CCCc1nnc(NC(=O)CCC(=O)NCc2ccccc2OC)s1 | -21.1% | –
46 | CCCCc1n[nH]c2c1/C(=N/O)CC(c1ccccc1)C2 (stereo not drawn) | – | 0.398 µM (active)
47 | COC(=O)N1CCC2(CC1)CN(C(=O)Nc1cccc(F)c1)C2 | -2.39% | –
48 | COc1ncc2ncc(=O)n(C[C@H]3CCCO3)c2n1 | – | 15.8 µM (active)
49 | CC[C@](N)(C(=O)O)C(C)C | -14.6% [at 11.4 µM] | –
50 | CCOC(=O)N1CCC(NC(=O)CSCc2cnn(-c3ccccc3)c2-n2cccc2)CC1 | -21.3% | –

Row | SMILES | activity, negative = inhibition | AC50
51 | C/C(=N\Nc1nnc(-c2ccccc2)c(-c2ccccc2)n1)c1cccc([N+](=O)[O-])c1 | – | 3.55 µM (active)
52 | Cc1ccccc1CS(=O)(=O)CCC(=O)NCCCN1CCN(c2ccccc2F)CC1 | -19.6% | –
53 | O=C(c1csnn1)N1CCC2(CCN(Cc3ccccc3)CC2)CC1 | 4.19% | –
54 | NC(=S)NCCC[C@@H](N)C(=O)O | -14.7% | –
55 | O=C(c1ccccc1)N(Cc1ccco1)C1CCS(=O)(=O)C1 (stereo not drawn) | -7.86% | –
56 | COc1cccc(/C(O)=C2/C(=O)C(=O)N(c3cc(C)on3)C2c2cccs2)c1 (stereo not drawn) | -13.9% | –
57 | O=c1c(-c2ccc(F)c(F)c2)nc2cncnc2n1Cc1ccccc1Cl | – | 5.01 µM (active)
58 | O=C1NC(c2ccc(Br)cc2)Nc2sc3c(c21)CCC3 (stereo not drawn) | – | 2.51 µM (active)
59 | Cc1cc(=O)oc(C)c1C(=O)NCc1ccccc1 | -3.38% | –
60 | CC(=NC1CCCCC1)c1ccccc1O | -14.9% [at 11.4 µM] | –
61 | COC(=O)N1CC(=O)N(OC)C1c1ccc(Cl)cc1Cl (stereo not drawn) | -9.57% | –
62 | CCOc1ccc(-c2c[n+](=O)c3c(n2[O-])CCCC3)c(OCC)c1 | -21% | –
63 | CC(C)(C)n1ncc2c(=O)n(CC(=O)NCc3ccccc3Cl)cnc21 | -14.5% | –
64 | CCC(=O)N1CCN(c2ccc(NC(=O)c3cccs3)cc2)CC1 | -9.21% | –
65 | COc1ccc(Nc2ncc3nc(-c4cccs4)c(=O)n(Cc4cccc(OC)c4)c3n2)cc1 | -8.5% | –
66 | C(=N\n1cnnc1)/c1cccn1-c1ccccc1 | – | 8.91 µM (active)
67 | CCCC(=O)NCCc1c2n(c3ccc(OC)cc13)Cc1ccccc1-2 | – | 2.51 µM (active)
68 | O=C(N/N=C/c1ccccn1)c1ccco1 | – | 15.8 µM (active)
69 | Clc1ccccc1C(Nc1ncccn1)Nc1ncccn1 | -16.9% [at 11.4 µM] | –
70 | Cc1ccc(-n2c(O)c(/C=N/n3cnnc3)c3ccccc3c2=O)cc1 | – | 17.8 µM (active)
71 | COc1cc(N)c(Cl)cc1C(=O)CCC1CCN(CCNS(C)(=O)=O)CC1 | -13.3% | –
72 | S=c1[nH]nc(-c2ccncc2)n1CC1CCCO1 (stereo not drawn) | -22.4% | –
73 | O=C(c1cccc(F)c1)N1CCC[C@@]2(CCN(c3cccc(-c4ccccc4)c3)C2)C1 | – | 15.8 µM (active)
74 | Cc1cc(NC(=O)c2c([N+](=O)[O-])cnn2C)no1 | -10.2% | –
75 | N=C(N)SCCc1ccc(OCc2ccc([N+](=O)[O-])cc2)cc1 | – | 31.6 µM (active)

Row | SMILES | activity, negative = inhibition | AC50
76 | Cc1cc(N)c2ccccc2[n+]1CCCCCCCCCC[n+]1c(C)cc(N)c2ccccc21 | -8.27% | –
77 | Clc1ccc(CO[C@@H](Cn2ccnc2)c2ccc(Cl)cc2Cl)cc1 | – | 0.1 µM (active)
78 | OCCN1CCN(C(=S)c2ccc(Br)cc2)CC1 | -6.49% | –
79 | C[C@@H](c1ccccc1)N1C(=O)[C@H]2[C@H]3[C@H](O)[C@H](O)C/C(=N/OCc4ccccc4)[C@@H]3CC[C@@H]2C1=O | -7.71% [at 11.4 µM] | –
80 | c1ccc(-c2ccc(N3CC4(CCNCC4)C3)cc2)cc1 | – | 15.8 µM (active)
81 | C[C@@H]1CC[C@H]2C(=O)NC[C@@H](O)CN2[C@@H]1c1ccc(Br)cc1 | -9.06% [at 11.4 µM] | –
82 | O=S(=O)(Cc1cc(Oc2ccccc2)nc(-c2ccccc2)n1)c1ccccc1 | – | 0.708 µM (active)
83 | CCC(CC)C(=O)Nc1c2cnn(-c3ccccc3)c2nc(=O)n1-c1ccccc1 | -18.6% | –
84 | CN(C)CCNCCN | -0.129% [at 11.4 µM] | –
85 | COc1ccc2nc3oc(C(=O)NCc4cccs4)cc3cc2c1 | – | 2 µM (active)
86 | CC[C@@]1([N+](=O)[O-])C[C@H]2C=C[C@@H]1C2 | -12.9% [at 2.29 µM] | –
87 | CCc1ccc(-c2cc(C(F)(F)F)n3nc(C(=O)Nc4cnn(Cc5ccccc5C)c4)cc3n2)s1 | -8.63% | –
88 | Cc1nc2cnc(Nc3ccccc3)nc2n(CCC#N)c1=O | – | 0.631 µM (active)
89 | CN(C)c1nc(-c2ccoc2)nc2ccccc12 | – | 0.501 µM (active)
90 | COc1ccccc1CNc1cc(-c2c(C)noc2C)ncn1 | – | 5.01 µM (active)
91 | CN(C)S(=O)(=O)c1ccc(Nc2ccc(O)c3c2C(=O)c2c([N+](=O)[O-])ccc(O)c2C3=O)cc1 | – | 0.126 µM (active)
92 | CCN(c1ccccc1)S(=O)(=O)c1ccc(NC(=S)NC(=O)c2cccs2)cc1 | -24.5% | –
93 | CCOC(=O)CSC1=NC(=O)/C(=C\c2ccc(Cl)cc2)S1 | – | 3.55 µM (active)
94 | CCCCCc1nc2c(C#N)c(-c3ccc(Cl)cc3)ccn2n1 | – | 8.91 µM (active)
95 | CC(C)NC(=O)CC(=O)N/N=C/c1ccc(F)cc1 | – | 15.8 µM (active)
96 | Cc1ccc(C(=O)NC2CCCCCC2)cc1N1CCCC1=O | -22.9% | –
97 | O=C(CC1C(=O)N(c2ccc(Cl)cc2)C(=S)N1CCc1ccncc1)Nc1ccc(F)cc1 (stereo not drawn) | – | 5.01 µM (active)
98 | CCOC(=O)Cc1cc(=O)n2[nH]c(C)c(-c3ccccc3)c2n1 | – | 12.6 µM (active)
